The text below walks through data of the OligoGym collection.
Note: reference of the scale not given here.

The first experiment deals with LY96. The experiment is described as follows: pooled miR-30 sensor sort-seq; sequence = guide strand. Conditions: shRNA.
TAAATCTCTCCTTGGAATGTAG returned a sensor-assay potency score (higher = more potent) of -0.351.

Regarding AATAGCTTCAACAACACATTTG, the sensor-assay potency score (higher = more potent) is -1.65.

With TAGGTGTATGAAATACTTGCAT, the sensor-assay potency score (higher = more potent) is -0.275.

The sequence TGTATGAAATACTTGCATCGGA returned a sensor-assay potency score (higher = more potent) of -0.274.

For TTGTTGTATTCACAGTCTCTCC, the sensor-assay potency score (higher = more potent) is -1.2.

Sequence TATAATTGCTTTAAATCTCTCC returned a sensor-assay potency score (higher = more potent) of 0.0244.

Take AATTGCTTTAAATCTCTCCTTG: the sensor-assay potency score (higher = more potent) is -0.268.

For the sequence TAGGATGACAAACTCCAAGCAA, the sensor-assay potency score (higher = more potent) is -0.085.

With TTCAACAACACATTTGTATTTT, the sensor-assay potency score (higher = more potent) is -1.05.

On to TTGCTTTAAATCTCTCCTTGGA, for which the sensor-assay potency score (higher = more potent) was 0.126.

Turning to TTGTATTCACAGTCTCTCCCTT, the sensor-assay potency score (higher = more potent) was 0.102.

TAATCGTCATCAGATCCTCGGC had a sensor-assay potency score (higher = more potent) of -0.407.

A further experiment has as its target LYPD3. Described as above. Conditions: shRNA.
Regarding TTCACTGTCTTCATCTTGTTCG, the sensor-assay potency score (higher = more potent) is 0.494.

Sequence TTGCCGTCGAAGCAGCCCTTGT gave a sensor-assay potency score (higher = more potent) of -1.63.

As for TCTGCTTTCTGCACGCAGCTGT, the sensor-assay potency score (higher = more potent) is 0.703.
